Among the targets are SLMAP; SLIT1; SLITRK5; SLCO4C1.
Holding throughout (assay): pooled miR-30 sensor sort-seq; sequence = guide strand
Common to all, as to conditions: shRNA
Further: reference of the scale not given here.

In turn, TTCACTGTCCTTCTCCTCCCGG came in with a sensor-assay potency score (higher = more potent) with SLMAP of -0.623.

As for TTGACATGGGTTCAGATCCGGA, the sensor-assay potency score (higher = more potent) with SLIT1 was -1.04.

As for TTGCAGGTCAGTGAACTGCAGG, the sensor-assay potency score (higher = more potent) in the assay with SLIT1 is -1.32.

In turn, TTCAATCGCAGTTCTGCCGTGG had a sensor-assay potency score (higher = more potent) with SLIT1 of 0.209.

With TACAGCAAACGCTAGAGTCTGC, the sensor-assay potency score (higher = more potent) with SLITRK5 is -0.49.

In turn, TAATATTCAAGTATGCTGCTTC registered a sensor-assay potency score (higher = more potent) with SLCO4C1 of 0.868.

Source of the values: the OligoGym collection.
